Data on 40 compounds can be found in PubChem BioAssay (NCATS).

SMILES strings stand for the structures. Records with an inconclusive call do not appear. Unmarked numbers belong to inactive results. Activity calls are given as the source filed them. Calls come from the whole dose curve; as a rule, active = well fitted cell-killing curve with a large enough effect; inconclusive = small, poorly fitted or top-dose-only effect; inactive = flat fitted curve, though single readings scatter.
Potency is the fitted concentration of half-maximal effect.

The assay in a line: Cell Viability - NIH 3T3 (AID 541).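 For activity change, negative = cytotoxicity: plate controls were DMSO alone for no effect and tamoxifen positive control for full effect.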 Note: nearly all actives have a fitted effect of over 25% in size. The settings on record: NIH 3T3 cell viability, qHTS; activity change, negative = cytotoxicity: at 92.2 µM (top of the series). The source says:
NIH Chemical Genomics Center [NCGC]
NIH Molecular Libraries Screening Centers Network [MLSCN]
National Institutes of Environmental Health Sciences [NIEHS]
National Toxicology Program [NTP]
We have developed a 1536-well cell-based assay for quantitative high throughput screening (qHTS) against a number of cell lines to determine in vitro cytotoxicity of small molecules. This particular assay uses the NIH 3T3 fibroblast cell line which is established from NIH Swiss mouse embryo.
NCGC Assay Protocol Summary:
The CellTiter-Glo luminescent cell viability assay (Promega) is a homogeneous method to measure the number of viable cells in culture. The end point readout of this assay is based on quantitation of intracellular ATP, an indicator of metabolic activity, using the luciferase reaction. Luciferase catalyzes the oxidation of beetle Luciferin to oxyluciferin and light in the presence of ATP. The luminescent signal is proportional to amount of ATP present.
Using the CellTiter-Glo luminescent cell viability assay, the amount of cellular ATP was measured in the NIH 3T3 cell line with complete culture medium following compound treatment for 40 hours. The assay was performed in opaque white Kalypsys 1536-well plates. In the screen, tamoxifen and doxorubicin were used as positive controls. Library compounds were measured for their ability to cause acute toxicity in the cell line, as reflected by a decrease in intracellular ATP levels, in a concentration-dependent manner. […] AC50 values were determined from concentration-response data modeled with the standard Hill equation.
qHTS protocol for CellTiter Glo NIH 3T3 cellular assay
[Step] [Parameter] [Value] [Description]
1. Reagent; 5 uL; 1000 NIH 3T3 cells/well
2. Time; 5 hr; 37 °C incubation
4. Controls; 23 nL; Tamoxifen 0.34 uM to 100 uM & Doxorubicin 0.02 nM to 100 uM
5. Time; 40 hr; 37 °C incubation
6. Reagent; 5 uL; CellTiter Glo reagent
7. Time; 20 min; Room Temperature
8. Detection; Luminescence; Viewlux plate reader
Keywords: cell viability, cytotoxicity, NIH 3T3 cell line, luminescence, NTPHTS, NTPHTS_NCGC, NIEHS, EPA, DSSTox, MLSMR, MLSCN, NIH Roadmap, qHTS, NCGC
With `C=CCCl`, the “activity change, negative = cytotoxicity” value is 3.81%.

As for `Cc1ccc(N)cc1C`, the “activity change, negative = cytotoxicity” value is -0.945%.

Take `CN1CSC(=S)N(C)C1`: the Potency is 1.26 µM (active).

Consider `Cc1ccc2c(c1N)C(=O)c1ccccc1C2=O`, for which the Potency was 25.1 µM (active).

For the compound `COc1c(C(C)(C)C)cc([N+](=O)[O-])c(C)c1[N+](=O)[O-]`, the “activity change, negative = cytotoxicity” value was -4.23%.

With `Brc1ccc(Oc2ccc(Br)cc2Br)c(Br)c1`, the “activity change, negative = cytotoxicity” value was -10.9%.

With `CC(C)(Cl)Cl`, the “activity change, negative = cytotoxicity” value was 9.52%.

As for `OCCCCO`, the “activity change, negative = cytotoxicity” value is -14%.

For `CCC(Cl)[N+](=O)[O-]` (stereo not given), the “activity change, negative = cytotoxicity” value is -2.6%.

For the compound `Clc1cccc(Cl)c1`, the “activity change, negative = cytotoxicity” value is -2.84%.

On to `C/C=C/C=O`, for which the “activity change, negative = cytotoxicity” value was 1.78%.

Regarding `CC(=O)[O-].CC(=O)[O-].CC(=O)[O-].[Cr+3]`, the “activity change, negative = cytotoxicity” value is 3.09%.

`Nc1ncc([N+](=O)[O-])s1`: the “activity change, negative = cytotoxicity” value is -8.99%.

As for `Oc1cc(Cl)ccc1Cl`, the “activity change, negative = cytotoxicity” value is -16.7%.

As for `CC(C#N)CCC#N` (stereo not given), the “activity change, negative = cytotoxicity” value is -7.92%.

For `CCCCNC(=O)n1c(NC(=O)OC)nc2ccccc21`, the Potency is 5.01 µM (active).

`Nc1c(Cl)cc([N+](=O)[O-])cc1Cl`: the “activity change, negative = cytotoxicity” value was -27.1%.

Turning to `O=C(Cl)c1ccccc1F`, the “activity change, negative = cytotoxicity” value was 0.571%.

As for `CC(C)(C)C(O)(CCc1ccc(Cl)cc1)Cn1cncn1` (stereo not given), the “activity change, negative = cytotoxicity” value is -22.7%.

With `ClCc1ccccc1`, the “activity change, negative = cytotoxicity” value was -0.887%.

`CCCCOC(=O)c1ccccc1N`: the “activity change, negative = cytotoxicity” value was -12.9%.

With `CCCCOC(C)=O`, the “activity change, negative = cytotoxicity” value was -4.78%.

For the compound `Nc1ccc(-c2ccc(N)cc2)cc1`, the “activity change, negative = cytotoxicity” value was -19%.

On to `CCSC(=O)N1CCCCCC1`, for which the “activity change, negative = cytotoxicity” value was -6.67%.

Consider `C=CC=O`, for which the “activity change, negative = cytotoxicity” value was -13.7%.

For `NNC(N)=S`, the “activity change, negative = cytotoxicity” value is -0.191%.

As for `c1ccc(N=NNc2ccccc2)cc1`, the “activity change, negative = cytotoxicity” value was -17.1%.

`CC(C)OS(C)(=O)=O`: the “activity change, negative = cytotoxicity” value was -17.5%.

As to `CCCCC(=O)Cl`, the “activity change, negative = cytotoxicity” value is -3.05%.

As to `N#C/C(N)=C(/N)C#N`, the “activity change, negative = cytotoxicity” value is -21.1%.

With `COC(C)(C)C`, the “activity change, negative = cytotoxicity” value was -2.67%.

Take `C=CCc1cc(OC)c2c(c1)OCO2`: the “activity change, negative = cytotoxicity” value is 9.05%.

For `CCCCCCCCCCCOC(=O)c1ccccc1C(=O)OCCCCCCCCCCC`, the “activity change, negative = cytotoxicity” value is -18%.

`Nc1ccc(-c2ccc(N)c(Cl)c2)cc1Cl`: the Potency is 15.8 µM (active).

Consider `OC[P+](CO)(CO)CO`, for which the Potency is 0.501 µM (active).

`CC(=O)CCC(C)=O`: the “activity change, negative = cytotoxicity” value is -20.4%.

On to `BrC(Br)Br`, for which the “activity change, negative = cytotoxicity” value was -15.5%.

In the case of `C[N+](=O)[O-]`, the “activity change, negative = cytotoxicity” value is 5.77%.

`c1ccc2c(c1)CCNC2`: the “activity change, negative = cytotoxicity” value is -13%.

As to `N#CCc1ccccc1`, the “activity change, negative = cytotoxicity” value is -1.74%.
